From the supplement of paper PMC3842684

test system: P. falciparum NF54-pfs16-GFP early (I-III) stage gametocytes; assay: relative % inhibition of viable gametocyte number; higher = more gametocytocidal; details: 5 µM; stage: early (I-III) gametocyte; incubation 72 h
Procedure, shortened: (§1)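 NF54 pfs16-GFP gametocytes, magnet-isolated at early (I/IIa, day 2) or late (day 8) stage, were plated at 10% parasitaemia, 0.1% haematocrit in 384-well poly-D-lysine imaging plates with compound in duplicate at 5 or 0.5 µM. Plates were incubated 72 h at 37°C, 5% CO2, 5% O2, then overnight with MitoTracker Red. Confocal imaging counted elongated GFP objects with MitoTracker signal above cut-off as viable gametocytes. Relative inhibition was normalised to in-plate vehicle and positive-control wells.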

OC(Cn1nnc2ccccc21)Cn1c2ccc(Br)cc2c2cc(Br)ccc21 (stereo unspecified) was tested. Which relative % inhibition did it give?
Its relative % inhibition is 83.6%.

COc1ccc(CN2CCCC(C(=O)c3ccc(C(F)(F)F)cc3)C2)c(O)c1 (stereo unspecified) was tested. Which relative % inhibition did it give?
Its relative % inhibition is 93.7%.

How did the relative % inhibition turn out when Cc1ccc(Nc2nc(NCCO)c3ccccc3n2)cc1C was run?
The relative % inhibition was 84.7%.

How did the relative % inhibition turn out when COc1ccc(C2=C(c3ccc(OC)cc3)C3(c4ccccc4)C(=O)C2(c2ccccc2)C2C(=O)N(c4ccc(C)cc4)C(=O)C23)cc1 (stereo unspecified) was run?
Its relative % inhibition is 84.7%.

For Nc1ccc(-c2nc3cc(Cc4ccc5[nH]c(-c6ccc(N)cc6)nc5c4)ccc3[nH]2)cc1, which relative % inhibition is on record?
The relative % inhibition was 100%.

CCOc1cc2c(cc1OCC)C(c1cc(C)c(O)c(C)c1)NCC2 (stereo unspecified) was tested. Which relative % inhibition did it give?
Its relative % inhibition is 102%.

How did the relative % inhibition turn out when CCN1CCN(Cc2ccc(NC(=O)c3cc4ccc5cccnc5c4[nH]3)cc2)CC1 was run?
The relative % inhibition was 59.1%.

For O=C(NCc1ccco1)C1CCN(S(=O)(=O)c2ccc(Br)cc2)CC1, which relative % inhibition is on record?
Its relative % inhibition is -2.56%.

For O=C(NC1CCN(Cc2ccccc2)CC1)c1cc2nc(-c3ccc(Cl)s3)cc(C(F)(F)F)n2n1, which relative % inhibition is on record?
The relative % inhibition was -15.9%.

With O=C1C2=C(Nc3ccccc3SC2c2ccccc2)c2ccccc21 (stereo unspecified) as the molecule, how does the relative % inhibition read?
The relative % inhibition was -12.7%.

How did the relative % inhibition turn out when CC1CCCCN1CCCNC(=O)c1ccc2c(c1)sc1nc(-c3ccc(F)cc3)cn12 (stereo unspecified) was run?
Its relative % inhibition is 88.1%.

With CCN(CC)CCn1c(=N)n(CC(O)c2ccc(Cl)c(Cl)c2)c2ccccc21 (stereo unspecified) as the molecule, how does the relative % inhibition read?
The relative % inhibition was 61.8%.

Which relative % inhibition does the source give for O=C(Nc1ccc(Cl)cc1)N1CCN(c2ccc3nncn3n2)CC1 here?
The relative % inhibition was 6.7%.

COc1ccc(C2c3ccc4ccccc4c3Oc3ncn(CCCn4ccnc4)c(=N)c32)cc1OC (stereo unspecified) was tested. Which relative % inhibition did it give?
The relative % inhibition was -9.76%.

COc1ccc(-c2cc3c(nn2)-c2ccccc2C3=O)cc1 was tested. Which relative % inhibition did it give?
Its relative % inhibition is 81.1%.

How did the relative % inhibition turn out when CCN(CC)CCNc1ncnc2c1[nH]c1ccc(Cl)cc12 was run?
The relative % inhibition was 79.1%.

How did the relative % inhibition turn out when COc1ccccc1N1C(=N)SC(=Cc2ccc(OCc3ccccc3F)cc2)C1=O was run?
The relative % inhibition was 25.8%.

Which relative % inhibition does the source give for Cc1ccccc1OCCSc1nc2ccc(NC(=O)c3cccs3)cc2s1 here?
The relative % inhibition was 19.4%.

For Cc1c(C)n(Cc2ccc(F)cc2)c2ccc(C(=O)NCc3ccco3)cc12, which relative % inhibition is on record?
The relative % inhibition was -8.91%.

Which relative % inhibition does the source give for CCOC(=O)c1c(C)n(-c2ccc(Cl)cc2)c2ccc(OC(=O)C=Cc3ccccc3)cc12 here?
Its relative % inhibition is 26.8%.

Which relative % inhibition does the source give for CCOc1cccc(C(=O)Nc2ccc(-c3nc4ccccc4[nH]3)cc2)c1 here?
The relative % inhibition was -17.2%.

With CCOc1ccc(CN2CCN(CC(O)COc3ccc(OCC(O)CN4CCN(Cc5ccc(OCC)cc5)CC4)cc3)CC2)cc1 (stereo unspecified) as the molecule, how does the relative % inhibition read?
Its relative % inhibition is 74.7%.

With O=c1cc(NC2CCN(CCCc3ccccc3)CC2)c2cc(Cl)ccc2o1 as the molecule, how does the relative % inhibition read?
The relative % inhibition was 79.8%.

With CCCc1c(C)nc2ccccc2c1O as the molecule, how does the relative % inhibition read?
The relative % inhibition was 15.7%.

With COc1cccc(NC(=O)[C@H](C(C)C)n2c(=O)[nH]c3ccccc3c2=O)c1 as the molecule, how does the relative % inhibition read?
The relative % inhibition was 97.8%.

Cc1cc(N2CCN(C3CCCC3)CC2)n2c(nc3ccccc32)c1C#N was tested. Which relative % inhibition did it give?
Its relative % inhibition is -15.8%.

Which relative % inhibition does the source give for Cc1ccc(OCCCCCCNCCO)c(C)c1 here?
Its relative % inhibition is 30.1%.

For CN1C=C(c2ccc3ccccc3n2)C(c2c[nH]c3ccccc23)c2ccccc21 (stereo unspecified), which relative % inhibition is on record?
Its relative % inhibition is 49.6%.

How did the relative % inhibition turn out when Cc1[nH]c(-c2ccc(F)cc2)cc1C(=O)NC1CCN(Cc2ccccc2)CC1 was run?
Its relative % inhibition is 75.3%.

Which relative % inhibition does the source give for COc1ccccc1N1CCN(C(CNS(=O)(=O)c2ccc(Cl)cc2)c2cccnc2)CC1 (stereo unspecified) here?
The relative % inhibition was 41.8%.

How did the relative % inhibition turn out when O=C(NCC1Cc2cccc(-c3ccncc3)c2O1)c1csc2c1CCCC2 (stereo unspecified) was run?
The relative % inhibition was 6.48%.

How did the relative % inhibition turn out when Cn1c(=O)n(C)c2cc(CNCCNc3ccnc4cc(Cl)ccc34)ccc21 was run?
Its relative % inhibition is 29.6%.

For CCC(c1ccccc1)c1nn2c(-c3cccs3)nnc2s1 (stereo unspecified), which relative % inhibition is on record?
Its relative % inhibition is -13.5%.

COc1ccc(C=C2SC(Nc3ccc(F)cc3)=NC2=O)c(OC)c1 was tested. Which relative % inhibition did it give?
The relative % inhibition was 8.91%.

With COc1ccc(Nc2nc(NN=Cc3ccc(O)cc3)nc(Nc3ccc([N+](=O)[O-])cc3)n2)cc1 as the molecule, how does the relative % inhibition read?
The relative % inhibition was 101%.

For CN(C)CCCNCc1ccc(-c2ccc(F)c(Cl)c2)o1, which relative % inhibition is on record?
Its relative % inhibition is 99.5%.

Which relative % inhibition does the source give for CCOC(=O)c1cnc2c(CC)cccc2c1O here?
The relative % inhibition was 0.0948%.

For Cc1cc(NCCN2CCCCC2)c2ccc3ccccc3c2n1, which relative % inhibition is on record?
Its relative % inhibition is 97.3%.

test system: P. falciparum NF54-pfs16-GFP late (IV-V) stage gametocytes; assay: as above; details: 0.5 µM; stage: late (IV-V) gametocyte; incubation 72 h
Procedure, shortened: as §1

How did the relative % inhibition turn out when OC(Cn1nnc2ccccc21)Cn1c2ccc(Br)cc2c2cc(Br)ccc21 (stereo unspecified) was run?
Its relative % inhibition is 18.2%.

With COc1ccc(CN2CCCC(C(=O)c3ccc(C(F)(F)F)cc3)C2)c(O)c1 (stereo unspecified) as the molecule, how does the relative % inhibition read?
Its relative % inhibition is 14.8%.

Cc1ccc(Nc2nc(NCCO)c3ccccc3n2)cc1C was tested. Which relative % inhibition did it give?
Its relative % inhibition is 38%.

COc1ccc(C2=C(c3ccc(OC)cc3)C3(c4ccccc4)C(=O)C2(c2ccccc2)C2C(=O)N(c4ccc(C)cc4)C(=O)C23)cc1 (stereo unspecified) was tested. Which relative % inhibition did it give?
The relative % inhibition was 34.3%.

Nc1ccc(-c2nc3cc(Cc4ccc5[nH]c(-c6ccc(N)cc6)nc5c4)ccc3[nH]2)cc1 was tested. Which relative % inhibition did it give?
The relative % inhibition was 14.6%.

CCOc1cc2c(cc1OCC)C(c1cc(C)c(O)c(C)c1)NCC2 (stereo unspecified) was tested. Which relative % inhibition did it give?
Its relative % inhibition is 24.3%.

With CCN1CCN(Cc2ccc(NC(=O)c3cc4ccc5cccnc5c4[nH]3)cc2)CC1 as the molecule, how does the relative % inhibition read?
Its relative % inhibition is -6.9%.

With O=C(NCc1ccco1)C1CCN(S(=O)(=O)c2ccc(Br)cc2)CC1 as the molecule, how does the relative % inhibition read?
Its relative % inhibition is 29%.

Which relative % inhibition does the source give for O=C(NC1CCN(Cc2ccccc2)CC1)c1cc2nc(-c3ccc(Cl)s3)cc(C(F)(F)F)n2n1 here?
Its relative % inhibition is 21.4%.

How did the relative % inhibition turn out when O=C1C2=C(Nc3ccccc3SC2c2ccccc2)c2ccccc21 (stereo unspecified) was run?
The relative % inhibition was 61.6%.

Which relative % inhibition does the source give for CC1CCCCN1CCCNC(=O)c1ccc2c(c1)sc1nc(-c3ccc(F)cc3)cn12 (stereo unspecified) here?
Its relative % inhibition is 23.2%.

CCN(CC)CCn1c(=N)n(CC(O)c2ccc(Cl)c(Cl)c2)c2ccccc21 (stereo unspecified) was tested. Which relative % inhibition did it give?
The relative % inhibition was 19.3%.

Which relative % inhibition does the source give for O=C(Nc1ccc(Cl)cc1)N1CCN(c2ccc3nncn3n2)CC1 here?
Its relative % inhibition is 4.09%.

COc1ccc(C2c3ccc4ccccc4c3Oc3ncn(CCCn4ccnc4)c(=N)c32)cc1OC (stereo unspecified) was tested. Which relative % inhibition did it give?
The relative % inhibition was 49.2%.

With COc1ccc(-c2cc3c(nn2)-c2ccccc2C3=O)cc1 as the molecule, how does the relative % inhibition read?
The relative % inhibition was 87.4%.

How did the relative % inhibition turn out when CCN(CC)CCNc1ncnc2c1[nH]c1ccc(Cl)cc12 was run?
Its relative % inhibition is 2.71%.

With COc1ccccc1N1C(=N)SC(=Cc2ccc(OCc3ccccc3F)cc2)C1=O as the molecule, how does the relative % inhibition read?
The relative % inhibition was 32.6%.

With Cc1ccccc1OCCSc1nc2ccc(NC(=O)c3cccs3)cc2s1 as the molecule, how does the relative % inhibition read?
The relative % inhibition was 18.1%.

Cc1c(C)n(Cc2ccc(F)cc2)c2ccc(C(=O)NCc3ccco3)cc12 was tested. Which relative % inhibition did it give?
The relative % inhibition was 16.9%.

CCOC(=O)c1c(C)n(-c2ccc(Cl)cc2)c2ccc(OC(=O)C=Cc3ccccc3)cc12 was tested. Which relative % inhibition did it give?
The relative % inhibition was 11.1%.

For CCOc1cccc(C(=O)Nc2ccc(-c3nc4ccccc4[nH]3)cc2)c1, which relative % inhibition is on record?
The relative % inhibition was 4.79%.

How did the relative % inhibition turn out when CCOc1ccc(CN2CCN(CC(O)COc3ccc(OCC(O)CN4CCN(Cc5ccc(OCC)cc5)CC4)cc3)CC2)cc1 (stereo unspecified) was run?
The relative % inhibition was -16.8%.

How did the relative % inhibition turn out when O=c1cc(NC2CCN(CCCc3ccccc3)CC2)c2cc(Cl)ccc2o1 was run?
The relative % inhibition was -5.8%.

CCCc1c(C)nc2ccccc2c1O was tested. Which relative % inhibition did it give?
Its relative % inhibition is 56.5%.

How did the relative % inhibition turn out when COc1cccc(NC(=O)[C@H](C(C)C)n2c(=O)[nH]c3ccccc3c2=O)c1 was run?
Its relative % inhibition is 35%.

How did the relative % inhibition turn out when Cc1cc(N2CCN(C3CCCC3)CC2)n2c(nc3ccccc32)c1C#N was run?
Its relative % inhibition is 11.3%.

Which relative % inhibition does the source give for Cc1ccc(OCCCCCCNCCO)c(C)c1 here?
Its relative % inhibition is -16.2%.

With CN1C=C(c2ccc3ccccc3n2)C(c2c[nH]c3ccccc23)c2ccccc21 (stereo unspecified) as the molecule, how does the relative % inhibition read?
The relative % inhibition was 19.8%.

How did the relative % inhibition turn out when Cc1[nH]c(-c2ccc(F)cc2)cc1C(=O)NC1CCN(Cc2ccccc2)CC1 was run?
The relative % inhibition was 6.29%.

For COc1ccccc1N1CCN(C(CNS(=O)(=O)c2ccc(Cl)cc2)c2cccnc2)CC1 (stereo unspecified), which relative % inhibition is on record?
The relative % inhibition was -0.978%.

Which relative % inhibition does the source give for O=C(NCC1Cc2cccc(-c3ccncc3)c2O1)c1csc2c1CCCC2 (stereo unspecified) here?
The relative % inhibition was 5.28%.

Cn1c(=O)n(C)c2cc(CNCCNc3ccnc4cc(Cl)ccc34)ccc21 was tested. Which relative % inhibition did it give?
The relative % inhibition was 37.6%.

CCC(c1ccccc1)c1nn2c(-c3cccs3)nnc2s1 (stereo unspecified) was tested. Which relative % inhibition did it give?
The relative % inhibition was 8.5%.

Which relative % inhibition does the source give for COc1ccc(C=C2SC(Nc3ccc(F)cc3)=NC2=O)c(OC)c1 here?
Its relative % inhibition is 24.9%.

Which relative % inhibition does the source give for COc1ccc(Nc2nc(NN=Cc3ccc(O)cc3)nc(Nc3ccc([N+](=O)[O-])cc3)n2)cc1 here?
Its relative % inhibition is -4.05%.

How did the relative % inhibition turn out when CN(C)CCCNCc1ccc(-c2ccc(F)c(Cl)c2)o1 was run?
The relative % inhibition was 7.27%.

With CCOC(=O)c1cnc2c(CC)cccc2c1O as the molecule, how does the relative % inhibition read?
Its relative % inhibition is 21.6%.

How did the relative % inhibition turn out when Cc1cc(NCCN2CCCCC2)c2ccc3ccccc3c2n1 was run?
Its relative % inhibition is 4.67%.
